Results published in PubChem BioAssay AID602449 (Sanford-Burnham Center for Chemical Genomics, 2012).
The whole screen tested about 360,000 compounds, of which about 5,000 (1.4%) were called active.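 The calls were made as follows: active = inhibition of 50% or more, scaled per plate between neutral and stimulator controls; inactive = the rest.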 The sample as a whole holds a higher share of actives than the screen did.

Test: blockers of Ca2+-induced mitochondrial swelling – biochemical, isolated mouse mitochondria, absorbance, primary screen (AID 602449);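 also: 0% = DMSO wells given calcium and 100% = 1 mM EGTA wells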
Conditions: 30 min, at 10 µM, stronger effect = higher value

inhibition, active:
Cc1ccc(-c2nc(COC(=O)c3c(C)noc3C)cs2)cc1 88.5%
O=C(CSc1nc(-c2ccccc2)cs1)Nc1cccc([N+](=O)[O-])c1 93%
Cc1ccc(S(=O)(=O)Nc2ccc3ncccc3c2)cc1 85%
Cc1nc2c(OCc3ccc(Cl)cc3Cl)cccn2c1N(C)CC1CC1 82.3%
Cc1csc(NC(=S)Nc2cccc(Cl)c2)n1 64.4%
FC(F)Oc1ccc(NC(=S)NCc2ccco2)cc1Cl 86.1%
Cc1cc(C)cc(OCC(=O)Nc2nc3ccc([N+](=O)[O-])cc3s2)c1 50.4%
CCCC(C(=O)OCCN(CC)CC)(c1ccccc1)c1ccccc1 85.7%
Cc1cc(NC(=O)Nc2ccc(Cl)cc2)n(-c2ccccc2)n1 70.8%
CC(NC(=S)Nc1ccccc1)C1COc2ccccc2O1 (stereo not given) 83.4%
CCOC(=O)c1ccc(NC(=O)Cn2cnc3cc(C)c(C)cc32)cc1 96.9%
Cc1ccccc1C(=O)NC(=S)Nc1ccc(N2CCN(C(=O)c3ccccc3)CC2)cc1 57.1%
O=C(Cc1ccc(-n2c(=O)[nH]c3ccccc3c2=O)cc1)N1CCN(c2cccc(Cl)c2)CC1 53%
Fc1ccccc1CNC(=S)Nc1ccc(Cl)cc1 102%
CN(c1ccccc1)S(=O)(=O)c1cccc(NC(=O)Cc2ccc(Cl)cc2)c1 61.7%
O=C(N/N=C/c1ccc(O)c(O)c1)C1c2ccccc2Oc2ccccc21 104%
COc1ccc(/C=C(/CC(=O)Nc2ccc(C)cc2)c2nc3ccccc3s2)cc1 52.2%
Cc1nc2ccccc2cc1OCc1ccc(F)cc1 97.1%

inhibition, inactive:
CCCCNC(=O)CSc1nc2ccc(NC(=O)CSc3nnc(COc4ccccc4C)n3C)cc2s1 4.8%
COc1cccc(C(=O)CC(=O)C(=O)Nc2ccc([N+](=O)[O-])cc2C)c1 -17.7%
O=C(O)c1cc(S(=O)(=O)N(Cc2ccccc2)c2cccc(C(F)(F)F)c2)ccc1Cl 0.9%
S=C(NCCc1ccccc1)N1CCn2cccc2C1c1ccncc1 (stereo not given) -5.1%
O=c1[nH]c(/C=C/c2cccc(Br)c2)nc2ccccc12 2.1%
CCCC(C)C(=O)OCC(=O)Nc1c(Br)cc(C)cc1Br (stereo not given) -0.2%
CN(CC(=O)Nc1ccccc1[N+](=O)[O-])Cc1ccc(Br)cc1 1.1%
O=C(COc1ccc(NC(=O)c2ccccc2[N+](=O)[O-])cc1)c1ccc(F)cc1 -1.1%
CCOC(=O)c1sc(=NC(=O)/C=C/c2cccs2)n(C)c1C 1.4%
N#CC1=C(N)Oc2cc(N)ccc2C1c1ccccc1 (stereo not given) -0.1%
COC(=O)c1ccc(OCC(O)CN(CCO)CC(O)Cn2ccc3ccccc32)cc1 (stereo not given) 0%
CC(NCC(=O)Nc1cc(Cl)cc(Cl)c1)c1ccccc1 (stereo not given) 3.1%
CCCS(=O)(=O)N1CCCC(C(=O)NCCN2CCCCC2C)C1 (stereo not given) -1.3%
C=CCOc1ccccc1CNn1c(C)n[nH]c1=S -0.7%
COc1ccc(N(CC(=O)N2CCOCC2)S(=O)(=O)c2ccccc2)cc1Cl 1.3%
Cc1c(Cl)cccc1NC(=O)NCCCN1CCCC1=O -0.1%
CCOc1cc(-c2nc3cc(C)ccn3c2NCC2CCCO2)ccc1O (stereo not given) -0.2%
CC1(c2ccc3ccccc3c2)NC(=O)N(CC(N)=O)C1=O (stereo not given) 1%
O=C(Nc1ccccc1Cc1ccccc1)c1ccc2c(c1)SC1=NS(=O)(=O)CCN12 1.9%
N/C(=N\OC(=O)CCCC(=O)O)c1ncc(C(F)(F)F)cc1Cl -0.2%
Cc1ccc(NC(=O)Nc2ccc3oc(C)nc3c2)cc1 -2.9%
COc1ccc(NC(=O)CN(C)C(=O)Cc2coc3cc(C)c(C)cc23)cc1 -0.3%
COc1ccc2oc(C(=O)N(CC(C)C)C3CCS(=O)(=O)C3)c(C)c2c1 (stereo not given) -1.1%
Cc1cc(C)n2c(NCc3ccccc3)c(CC(C)C)nc2n1 0.4%
CC(C)CNC(=S)Nc1ccc(F)cc1 2.1%
Cc1ccc(C(=O)NC23CC4CC(CC(C4)C2)C3)c(Cl)c1 -0.2%
CC(CNc1ccc([N+](=O)[O-])cc1)NC(=O)c1ccccc1Br (stereo not given) 0%
O=C(C1CCC1)N1CCc2cc(S(=O)(=O)NCc3cccnc3)ccc21 -1.1%
CS(=O)(=O)c1ccccc1C(=O)Nc1ccc2sccc2c1 -0.4%
O=C(O)/C=C/c1ccc(S(=O)(=O)N2CCCCCC2)cc1 -1.1%
O=C(CCN1C(=O)COc2ccccc21)NCCCN1CCN(c2ccc(F)cc2)CC1 -0.5%
CCC1=C(OC(=O)N(CC)CC)N2C(=O)OC(=NCCc3c[nH]c4ccccc34)[C@]2(C)[C@H]2C1=CC[C@H]1C(=O)N(CC)C(=O)[C@H]12 0%
CCN(C(=O)CSc1nnc(-c2ccc(OC(F)F)cc2)n1N)C1CCS(=O)(=O)C1 (stereo not given) -1.1%
COC(=O)c1scc(C)c1NC(=O)CSc1ccc(Cl)cc1 3.3%
Cc1ccc(Nc2nc(CSc3nnc(-c4ccncc4)n3-c3ccccc3C)cs2)cc1 2.2%
OCCC1CN(Cc2ccc3nsnc3c2)CCN1C1CCCC1 (stereo not given) 2.1%
O=C(Nc1ccc(Cl)c(Cl)c1)N1CC=C(c2ccccc2)CC1 12.4%
Cc1ccc(OCC(=O)N2CCN(S(=O)(=O)c3ccc(Cl)s3)CC2)cc1C 2.3%
COc1ccccc1N(C(=O)Cn1nnc2ccccc21)C(C(=O)NCc1ccco1)c1ccc(C)o1 (stereo not given) 4%
CC(C)C(=O)N1c2ccccc2NC2=C(C(=O)CCC2)C1c1ccc(N(C)C)cc1 (stereo not given) 0.8%
CCOC(=O)CSc1nc(C)c(Oc2ccc(Cl)cc2Cl)c(=O)[nH]1 2.7%
CCOC(=O)c1sc2nc(C)nc(SCC(N)=O)c2c1C 0.2%
O=C(Nc1nnc(S(=O)(=O)N2CCOCC2)s1)c1cccc(Br)c1 4.6%
Cc1nn(C)cc1C(=O)NNC(=S)Nc1ccc(Cl)cc1 1.7%
O=C(N/N=C\c1cc(Br)c(Br)o1)C1COc2ccccc2O1 (stereo not given) 3.3%
CC(=O)Nc1ccc(NS(=O)(=O)c2ccc3c(c2)NC(=O)CC(=O)N3)cc1 -1.8%
CN(C)S(=O)(=O)c1cccc(NC(=O)Cc2ccsc2)c1 0.2%
O=C(c1ccc(Br)o1)N(c1ccccn1)C1CCCCC1 8.3%
O=C(NCc1ccncc1)C1CCCN(S(=O)(=O)c2ccc(Br)cc2)C1 (stereo not given) -0.9%
Cc1ccc(C)c(NC(=O)COC(=O)Cn2c(C)csc2=O)c1 -0.7%
CC(=O)Nc1cc(-c2ccc(N3CCN(C)CC3)cc2)cn2c(-c3cccc(C(=O)N(C)C)c3)cnc12 0.5%
COc1ccc(Cc2nnc(SCC(=O)Nc3ccc(C)c(C)c3)o2)cc1OC 0%
Cc1ccc(C(CNC(=O)Nc2ccccc2)N2CCN(C)CC2)cc1 (stereo not given) 2%
O=C1c2ccccc2C(Nc2ccc3c(c2)OCCO3)N1Cc1ccco1 (stereo not given) 3%
Cc1ccc(Nc2c(O)nc[nH]c2=O)cc1C -0.6%
O=C(c1cccc(N2CCCC2=O)c1)N1CCOCC1 -0.5%
CC1=C(C(=O)N2CCOCC2)CC(CC(=O)NCCN2CCOCC2)C(=O)N1CCC1=CCCCC1 (stereo not given) 5.2%
COc1cc(/C=N/N=C(\N)c2nonc2N)cc(OC)c1OC -1.6%
CCCCC(=O)NCc1ccc(F)cc1 0.7%
Cc1cc(F)ccc1NC(=S)NCCc1ccccc1 0%
O=C(NNS(=O)(=O)c1ccc(F)cc1)c1ccc([N+](=O)[O-])cc1Cl -0.9%
Cc1cc(C)nc(NS(=O)(=O)c2ccc(N/C=C\C(=O)c3cccs3)cc2)n1 -0.9%
Cc1nc2scc(-c3cccs3)c2c(=O)n1N -3.1%
C/C(=N\NC(=S)NCc1ccccc1)c1ccc(Cl)cc1 3.5%
COc1cc(C(=O)Nc2cc(C(F)(F)F)ccc2-n2cncn2)cc(OC)c1OC -0.1%
COc1ccc(C(=O)COC(=O)c2c(C)noc2C)cc1Cl -2.4%
CC1=CC(=C(C#N)c2nc3ccccc3s2)C=C(C)N1c1ccc(F)cc1F 1.2%
O=c1cc(O)c(-c2cccc(C(F)(F)F)c2)c(Cl)[nH]1 3.7%
COC(=O)Cc1ccc(NC(=S)NCc2ccco2)cc1 -0.8%
COc1ccc(/C=C2/S/C(=N/N=C3\CC4CCC3(C)C4(C)C)NC2=O)cc1 (stereo not given) -1.3%
CCc1nc2c(OCCOc3ccc(F)cc3)cccn2c1N(C)C(=O)c1ccccc1F 0.6%
Cc1ccc(NC(=O)C(=O)NCC2CCN(C(=O)c3cccc([N+](=O)[O-])c3)CC2)cc1 -2.2%
